Compounds with a hit are over-represented: about 1.5% of the library has one in this group of screens.
Measles CPE: compounds protecting cells from measles virus cytopathic effect, primary screen, measles RdRp inhibitor project, single point, MLSMR library, absorbance; hit rate 1.5% among 140,000; protection (pct of control), % at 4 µM; Measles virus-infected cells, CPE protection; AID 841, 2007; in the data active = protection mostly above about 24%, no sharp cut-off; inactive = mostly below about 26%
cytoskel mod: modifiers of F-actin cytoskeleton organization, primary screen, imaging, HUVEC, phalloidin staining, high-content imaging; HUVEC TNFa F-actin phalloidin imaging; inhibition, % at 2 µM; hit rate 0.18% among 91,000; AID 836, 2007;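 active = inhibition above the batch mean plus 3 SD and confirmed as a hit by visual image inspection, cut at about 30% in these data, passing the limit was not always enough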
Hits are given with their value.

How did COc1ccc(Cl)cc1S(=O)(=O)N1CCN(Cc2ccc3c(c2)OCO3)CC1 do in these assays?
Measles CPE: inactive; cytoskel mod: inactive

Results for CC1CCCCN1CCCNC(=O)C1CCN(c2nc3ccccc3o2)CC1 (stereo unspecified) ?
Measles CPE: inactive

How did Cc1nn(Cc2ccc(Cl)cc2)c(C)c1NC(=O)C(c1ccccc1)c1ccccc1 do in these assays?
Measles CPE: inactive

How did O=c1c2ccccc2nc(/C=C/c2c[nH]c3ccccc23)n1-c1ccc([N+](=O)[O-])cc1 do in these assays?
Measles CPE: 32

Results for CC(=O)C(=Nc1ccc(Cl)cc1Cl)NNc1cccc(Cl)c1 ?
Measles CPE: inactive

Results for CCOC(=O)c1nn(-c2ccc(C)cc2)c(C)c1C(C)=O ?
Measles CPE: inactive; cytoskel mod: inactive

What do the screens show for `COC(=O)c1ccccc1NS(=O)(=O)c1ccc(O)c(C(=O)O)c1`?
Measles CPE: inactive

How did Nc1c(S(=O)(=O)c2ccccc2)c2nc3ccccc3nc2n1/N=C/c1cccc(O)c1 do in these assays?
Measles CPE: inactive; cytoskel mod: inactive

Results for O=C(NC1CC1)c1ccc(S(=O)(=O)NCC2CCCCC2)cc1 ?
Measles CPE: inactive; cytoskel mod: 55

Results for O=C(Nc1ccccc1OC(=O)c1ccc(Cl)cc1)c1ccc(Cl)cc1 ?
Measles CPE: 79.4

What do the screens show for `CC1(C)CC(=O)C(C=Nc2ccncc2)=C(O)C1`?
cytoskel mod: inactive

What do the screens show for `COc1cccc(N=Cc2ccc(O)cc2O)c1`?
Measles CPE: 35

How did NNC(=O)CN1C(=O)Nc2ccc(Br)cc2C1c1ccccc1 (stereo unspecified) do in these assays?
Measles CPE: inactive; cytoskel mod: inactive

What do the screens show for `O=C(NCCN1C(=O)S/C(=C\c2ccc(OC(F)F)cc2)C1=O)c1cnccn1`?
Measles CPE: inactive

How did O=C(Cn1nc(C(F)(F)F)cc1C1CC1)NCc1ccccc1F do in these assays?
Measles CPE: inactive

Results for COc1cc(C(=O)Nc2ccc3c(c2)OCO3)ccc1-n1cnnn1 ?
Measles CPE: inactive; cytoskel mod: inactive

Results for COCC(O)CNc1ccccc1 (stereo unspecified) ?
Measles CPE: inactive

How did CCOc1ccc(Br)cc1S(=O)(=O)Nc1ccc(N2CCOCC2)cc1 do in these assays?
Measles CPE: 77; cytoskel mod: inactive

How did CC1CCN(c2ccc(N3C(=O)C4CCCCC4C3=O)cc2[N+](=O)[O-])CC1 (stereo unspecified) do in these assays?
Measles CPE: 48

What do the screens show for `O=c1c2c(n3cnnc3n1-c1ccccc1)-c1ccccc1CC21CCCCC1`?
Measles CPE: inactive; cytoskel mod: inactive

What do the screens show for `C=CCOc1ccc(C=Nc2ccc(C)c(Cl)c2)c(O)c1`?
Measles CPE: inactive

How did CC1CCCN(c2nc3c(c(=O)[nH]c(=O)n3C)n2CCCc2ccccc2)C1 (stereo unspecified) do in these assays?
Measles CPE: 42

What do the screens show for `Cc1ccc(C(=O)OCC(=O)NCc2ccco2)cc1`?
Measles CPE: inactive; cytoskel mod: inactive

Results for Cc1ccc(/C=C/c2nc3ccccc3c(=O)n2CCc2ccccc2)cc1 ?
Measles CPE: 61.5

What do the screens show for `Cc1ccc(NC(=O)c2scc3c2CCCC3)cc1`?
Measles CPE: inactive

What do the screens show for `CC(=O)NC(Cc1ccccc1)C(=O)OCC(=O)c1ccccc1` (stereo unspecified)?
Measles CPE: inactive

How did Cc1cc(C(=O)CSc2nc3ccccc3o2)c(C)n1CC1CCCO1 (stereo unspecified) do in these assays?
Measles CPE: inactive; cytoskel mod: inactive

What do the screens show for `CN(C)S(=O)(=O)c1ccc(NS(=O)(=O)/C=C/c2ccccc2)cc1`?
Measles CPE: 44; cytoskel mod: inactive

What do the screens show for `COc1ccc(S(=O)(=O)N2CCCCCC2)cc1NC(=O)Cc1cc(OC)c(OC)c(OC)c1`?
Measles CPE: inactive

How did C[N+]1(C)CC2([N+](=O)[O-])CC=C(Oc3ccccc3)C([N+](=O)[O-])(C2)C1 (stereo unspecified) do in these assays?
Measles CPE: inactive

What do the screens show for `CCOC(=O)C1C(c2cc(OC)c(O)c(OC)c2)NC(=S)NC1(O)C(F)(F)F` (stereo unspecified)?
Measles CPE: 35.6

What do the screens show for `CN(N)c1nc(-c2ccccc2)nnc1C(F)(F)F`?
Measles CPE: inactive; cytoskel mod: inactive

How did CCOC(=O)C1=NN(C(=O)Nc2cccc(C(F)(F)F)c2)C2C(=O)N(c3cccc(C(F)(F)F)c3)C(=O)C12 (stereo unspecified) do in these assays?
Measles CPE: inactive; cytoskel mod: inactive

What do the screens show for `Cc1cc(-c2ccc(Cl)s2)n[nH]1`?
Measles CPE: inactive; cytoskel mod: inactive

How did COC(=O)c1sccc1NC(=O)c1csc(C)c1 do in these assays?
Measles CPE: 25; cytoskel mod: inactive

How did Cc1ccc(Oc2cnc3ccccc3n2)cc1 do in these assays?
Measles CPE: 67; cytoskel mod: inactive

Results for COc1cccc(OC)c1C(=O)N1CCN(S(=O)(=O)c2ccc(C)cc2)CC1 ?
Measles CPE: 42; cytoskel mod: inactive

Results for Cc1ccc(S(=O)(=O)N2CCN(C(=O)Cc3ccc4c(c3)OCCO4)CC2)cc1C ?
Measles CPE: inactive

What do the screens show for `CCOC(=O)c1cc(NC(=O)Nc2nccs2)c(C)nc1C`?
Measles CPE: inactive

Results for CC(NC(=O)/C(=C/c1cccc([N+](=O)[O-])c1)NC(=O)c1ccco1)C(=O)O (stereo unspecified) ?
Measles CPE: inactive

What do the screens show for `CCC1(C(=O)OC)NC(c2ccccc2OC)C2C(=O)N(C)C(=O)C21` (stereo unspecified)?
Measles CPE: inactive; cytoskel mod: inactive

Results for O=C(CC(C(=O)O)c1ccccc1)Nc1ccccc1 (stereo unspecified) ?
Measles CPE: inactive

What do the screens show for `CCOC(=O)CC(NC(=O)c1ccc(C)cc1)c1ccc(C)cc1` (stereo unspecified)?
Measles CPE: inactive; cytoskel mod: inactive

What do the screens show for `CC(C)N(C(=O)Cn1c(-c2ccccc2Cl)nc2ccccc21)c1ccccc1`?
Measles CPE: 34

What do the screens show for `O=C(C1CC(c2ccc(F)cc2)=NO1)N1CCCc2ccccc21` (stereo unspecified)?
Measles CPE: inactive; cytoskel mod: inactive

How did CCN(CC)S(=O)(=O)c1ccc(Cl)c(C(=O)NC)c1 do in these assays?
Measles CPE: 45; cytoskel mod: inactive

What do the screens show for `CCc1cccc(CC)c1N(COC)C(=O)Cn1nnc2ccccc21`?
Measles CPE: inactive; cytoskel mod: inactive

Results for O=C(O)CN1C(=O)Nc2ccc(Br)cc2C1c1ccccc1 (stereo unspecified) ?
Measles CPE: 39

Results for CCOC(=O)c1c(C)oc2c(CC(=O)c3ccccc3)c(Cl)c(O)c(O)c12 ?
Measles CPE: inactive

What do the screens show for `COc1ccccc1NC(=O)N(Cc1cccs1)Cc1cc2cc3c(cc2[nH]c1=O)OCO3`?
Measles CPE: inactive

How did O=C(Nc1ccc(Oc2ccccc2)cc1)C1CCCN(c2ncccn2)C1 (stereo unspecified) do in these assays?
Measles CPE: inactive; cytoskel mod: 71

What do the screens show for `Cc1cc(C)cc(N2C(=O)C3CC=CCC3C2=O)c1` (stereo unspecified)?
Measles CPE: 44; cytoskel mod: inactive

Results for COc1ccc(C(NC(=O)CNC(C)=O)C(=O)Nc2ccc(C(C)C)cc2)cc1 (stereo unspecified) ?
Measles CPE: 42.9; cytoskel mod: inactive

How did Clc1ccc2nc(N3CCNCC3)nc(-c3ccccc3)c2c1 do in these assays?
Measles CPE: inactive; cytoskel mod: inactive

What do the screens show for `CCNC(=S)Nc1cc(OCC)c(NC(=O)c2cccs2)cc1OCC`?
Measles CPE: inactive

Results for O=C(NC1CC1)c1ccc(S(=O)(=O)NC2CCCCCC2)cc1 ?
Measles CPE: inactive; cytoskel mod: inactive

Results for O=C(NC(=S)N1CCN(c2ccc([N+](=O)[O-])cc2Cl)CC1)c1ccco1 ?
Measles CPE: inactive

Screens: PubChem, several laboratories
